This passage reports residual activity results from ChEMBL document CHEMBL2218924, “A broad activity screen in support of a chemogenomic map for kinase signalling research and drug discovery” (Biochem J, 2013).

The term residual activity denotes the signal under treatment as a percentage of the control signal.

Assay [1] addresses BDNF/NT-3 growth factors receptor (Homo sapiens) (UniProt Q16620). The conditions noted are these: at 10 µM.
For assay [2], the target named is T1, Tyrosine-protein kinase TXK (Homo sapiens) (UniProt P42681).
T1 sequence (whole entry): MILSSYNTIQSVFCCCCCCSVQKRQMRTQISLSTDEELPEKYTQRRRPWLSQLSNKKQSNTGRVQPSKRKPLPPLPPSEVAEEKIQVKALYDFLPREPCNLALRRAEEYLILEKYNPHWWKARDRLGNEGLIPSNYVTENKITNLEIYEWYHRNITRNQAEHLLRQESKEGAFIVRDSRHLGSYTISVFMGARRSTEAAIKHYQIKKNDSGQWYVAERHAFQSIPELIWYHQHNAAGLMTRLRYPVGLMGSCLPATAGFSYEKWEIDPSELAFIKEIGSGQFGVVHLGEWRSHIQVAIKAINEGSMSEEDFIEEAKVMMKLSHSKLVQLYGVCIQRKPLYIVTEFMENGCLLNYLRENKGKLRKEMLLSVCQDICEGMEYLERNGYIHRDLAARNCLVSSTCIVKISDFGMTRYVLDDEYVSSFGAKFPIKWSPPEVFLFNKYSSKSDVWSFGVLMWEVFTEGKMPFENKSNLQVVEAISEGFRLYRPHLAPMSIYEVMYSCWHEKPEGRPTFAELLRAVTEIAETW
The conditions noted are these: at 1 µM.

The target of assay [3] is T1, Tyrosine-protein kinase TXK (Homo sapiens). The conditions noted are these: at 10 µM.
For assay [4], the target named is T2, Serine/threonine-protein kinase ULK2 (Homo sapiens) (UniProt Q8IYT8).
T2 sequence (whole entry): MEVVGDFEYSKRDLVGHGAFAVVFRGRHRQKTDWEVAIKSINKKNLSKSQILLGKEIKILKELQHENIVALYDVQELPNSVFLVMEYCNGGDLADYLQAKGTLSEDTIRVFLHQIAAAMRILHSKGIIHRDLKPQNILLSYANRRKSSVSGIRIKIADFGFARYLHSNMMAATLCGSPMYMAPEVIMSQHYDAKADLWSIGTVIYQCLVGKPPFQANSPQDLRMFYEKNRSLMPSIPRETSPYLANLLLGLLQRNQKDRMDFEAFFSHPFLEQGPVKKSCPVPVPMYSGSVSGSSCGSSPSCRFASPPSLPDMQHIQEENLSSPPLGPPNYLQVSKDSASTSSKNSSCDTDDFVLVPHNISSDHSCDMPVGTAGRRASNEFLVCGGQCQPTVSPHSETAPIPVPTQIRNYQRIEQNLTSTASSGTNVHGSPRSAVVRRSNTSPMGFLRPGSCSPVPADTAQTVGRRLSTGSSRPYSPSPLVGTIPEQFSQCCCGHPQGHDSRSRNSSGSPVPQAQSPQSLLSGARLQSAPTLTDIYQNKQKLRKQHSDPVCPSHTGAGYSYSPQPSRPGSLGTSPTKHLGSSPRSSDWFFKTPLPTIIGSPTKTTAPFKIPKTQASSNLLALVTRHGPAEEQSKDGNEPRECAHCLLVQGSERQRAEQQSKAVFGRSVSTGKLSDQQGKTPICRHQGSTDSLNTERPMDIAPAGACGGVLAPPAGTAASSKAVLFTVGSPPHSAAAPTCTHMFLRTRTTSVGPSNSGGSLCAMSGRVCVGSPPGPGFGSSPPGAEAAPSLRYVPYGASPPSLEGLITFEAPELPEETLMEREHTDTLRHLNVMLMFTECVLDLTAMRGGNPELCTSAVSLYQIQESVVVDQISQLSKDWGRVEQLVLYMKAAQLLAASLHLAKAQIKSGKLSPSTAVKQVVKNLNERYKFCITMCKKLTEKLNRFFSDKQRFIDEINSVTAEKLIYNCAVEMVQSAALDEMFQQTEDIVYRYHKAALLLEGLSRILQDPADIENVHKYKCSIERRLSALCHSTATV
The conditions noted are these: at 1 µM.

Assay [5] has as its target T2, Serine/threonine-protein kinase ULK2 (Homo sapiens). The conditions noted are these: at 10 µM.
Assay [6] deals with T3, Serine/threonine-protein kinase ULK3 (Homo sapiens) (UniProt Q6PHR2).
T3 sequence (whole entry): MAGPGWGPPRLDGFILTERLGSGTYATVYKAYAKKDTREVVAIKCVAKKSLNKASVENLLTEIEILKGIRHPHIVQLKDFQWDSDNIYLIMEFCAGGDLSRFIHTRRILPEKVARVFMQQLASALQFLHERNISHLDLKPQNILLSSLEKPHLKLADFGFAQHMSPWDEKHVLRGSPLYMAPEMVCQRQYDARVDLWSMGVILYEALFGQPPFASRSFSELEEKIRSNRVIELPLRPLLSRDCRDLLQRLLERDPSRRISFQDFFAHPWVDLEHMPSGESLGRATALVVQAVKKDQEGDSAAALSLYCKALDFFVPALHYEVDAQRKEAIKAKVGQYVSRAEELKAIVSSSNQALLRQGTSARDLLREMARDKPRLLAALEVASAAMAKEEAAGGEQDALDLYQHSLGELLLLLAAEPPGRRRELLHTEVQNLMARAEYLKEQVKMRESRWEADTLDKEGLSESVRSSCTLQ
The conditions noted are these: at 1 µM.

In assay [7] the target is T3, Serine/threonine-protein kinase ULK3 (Homo sapiens). The conditions noted are these: at 10 µM.
The target in assay [8] is Serine/threonine-protein kinase VRK2 (Homo sapiens) (UniProt Q86Y07). The conditions noted are these: at 1 µM.
Assay [9] has the same target. The conditions noted are these: at 10 µM.
In assay [10] the target is Serine/threonine-protein kinase WNK2 (Homo sapiens) (UniProt Q9Y3S1). The conditions noted are these: at 1 µM.
Assay [11] has the same target. The conditions noted are these: at 10 µM.
Assay [12] addresses Serine/threonine-protein kinase WNK3 (Homo sapiens) (UniProt Q9BYP7). The conditions noted are these: at 1 µM.
Assay [13] shares this target. The conditions noted are these: at 10 µM.
Assay [14] concerns the target Tyrosine-protein kinase Yes (Homo sapiens) (UniProt P07947). The conditions noted are these: at 1 µM.
Assay [15] has the same target. The conditions noted are these: at 10 µM.
Assay [16] has as its target T4, Tyrosine-protein kinase ZAP-70 (Homo sapiens) (UniProt P43403).
T4 sequence (whole entry): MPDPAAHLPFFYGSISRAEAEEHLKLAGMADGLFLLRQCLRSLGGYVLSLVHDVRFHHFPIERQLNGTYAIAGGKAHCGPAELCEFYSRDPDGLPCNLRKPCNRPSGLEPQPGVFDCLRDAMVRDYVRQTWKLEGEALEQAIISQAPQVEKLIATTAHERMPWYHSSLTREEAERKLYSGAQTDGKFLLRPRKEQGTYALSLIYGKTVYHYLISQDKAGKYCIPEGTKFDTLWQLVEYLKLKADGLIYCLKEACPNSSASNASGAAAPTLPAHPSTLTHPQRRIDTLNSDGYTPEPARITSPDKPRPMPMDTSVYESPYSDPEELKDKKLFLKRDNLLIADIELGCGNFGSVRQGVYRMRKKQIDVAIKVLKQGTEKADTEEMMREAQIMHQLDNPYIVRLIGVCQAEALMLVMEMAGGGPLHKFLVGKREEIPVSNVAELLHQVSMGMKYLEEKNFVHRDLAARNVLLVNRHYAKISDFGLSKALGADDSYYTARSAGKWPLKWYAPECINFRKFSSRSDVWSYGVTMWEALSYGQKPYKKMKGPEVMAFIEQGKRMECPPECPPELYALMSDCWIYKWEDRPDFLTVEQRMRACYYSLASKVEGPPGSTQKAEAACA
The conditions noted are these: at 1 µM.

Assay [17] has as its target Death-associated protein kinase 3 (Homo sapiens) (UniProt O43293). The conditions noted are these: at 1 µM.
Assay [18] shares this target. The conditions noted are these: at 10 µM.
Assay [19] deals with RAF proto-oncogene serine/threonine-protein kinase (Homo sapiens) (UniProt P04049). The conditions noted are these: at 1 µM.
The target is the same in assay [20]. The conditions noted are these: at 10 µM.

Sequence of Tyrosine-protein kinase Yes (Homo sapiens) (P07947 2-543 limits assumed): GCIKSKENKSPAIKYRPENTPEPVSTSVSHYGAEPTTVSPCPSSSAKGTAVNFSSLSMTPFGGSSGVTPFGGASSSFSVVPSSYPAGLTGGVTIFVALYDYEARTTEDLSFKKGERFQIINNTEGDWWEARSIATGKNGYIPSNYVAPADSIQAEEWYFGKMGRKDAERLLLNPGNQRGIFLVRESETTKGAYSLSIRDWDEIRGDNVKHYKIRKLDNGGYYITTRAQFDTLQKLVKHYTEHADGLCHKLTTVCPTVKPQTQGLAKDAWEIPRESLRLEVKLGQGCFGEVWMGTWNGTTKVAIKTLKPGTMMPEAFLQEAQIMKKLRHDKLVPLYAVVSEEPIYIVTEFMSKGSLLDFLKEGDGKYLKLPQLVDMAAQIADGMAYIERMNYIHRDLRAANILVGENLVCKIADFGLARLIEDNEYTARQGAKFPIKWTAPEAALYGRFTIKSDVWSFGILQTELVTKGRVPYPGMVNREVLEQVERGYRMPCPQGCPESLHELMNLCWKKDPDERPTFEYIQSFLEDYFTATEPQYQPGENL
Sequence of BDNF/NT-3 growth factors receptor (Homo sapiens) (Q16620 32-822 limits assumed): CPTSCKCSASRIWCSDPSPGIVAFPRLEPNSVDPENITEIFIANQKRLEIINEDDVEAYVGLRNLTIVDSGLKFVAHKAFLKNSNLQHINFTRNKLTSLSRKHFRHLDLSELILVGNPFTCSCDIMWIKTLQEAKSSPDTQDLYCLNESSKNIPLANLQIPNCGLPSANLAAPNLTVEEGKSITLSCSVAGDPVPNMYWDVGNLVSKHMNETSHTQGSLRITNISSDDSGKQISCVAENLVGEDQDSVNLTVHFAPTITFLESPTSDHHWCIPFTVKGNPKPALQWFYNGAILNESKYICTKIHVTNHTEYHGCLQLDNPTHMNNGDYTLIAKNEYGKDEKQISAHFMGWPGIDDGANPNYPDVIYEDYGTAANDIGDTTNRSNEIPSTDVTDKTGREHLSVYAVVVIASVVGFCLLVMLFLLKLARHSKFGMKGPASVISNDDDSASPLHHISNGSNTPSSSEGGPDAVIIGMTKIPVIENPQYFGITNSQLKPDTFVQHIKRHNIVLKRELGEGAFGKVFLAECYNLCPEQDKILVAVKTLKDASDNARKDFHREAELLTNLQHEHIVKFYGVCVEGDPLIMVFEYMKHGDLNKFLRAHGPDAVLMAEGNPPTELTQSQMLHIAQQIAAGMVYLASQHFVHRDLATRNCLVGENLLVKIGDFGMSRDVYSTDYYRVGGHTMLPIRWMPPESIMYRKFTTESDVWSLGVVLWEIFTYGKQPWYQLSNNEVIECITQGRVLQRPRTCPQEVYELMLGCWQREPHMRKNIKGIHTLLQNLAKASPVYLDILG
Sequence of Serine/threonine-protein kinase WNK3 (Homo sapiens) (Q9BYP7 whole entry): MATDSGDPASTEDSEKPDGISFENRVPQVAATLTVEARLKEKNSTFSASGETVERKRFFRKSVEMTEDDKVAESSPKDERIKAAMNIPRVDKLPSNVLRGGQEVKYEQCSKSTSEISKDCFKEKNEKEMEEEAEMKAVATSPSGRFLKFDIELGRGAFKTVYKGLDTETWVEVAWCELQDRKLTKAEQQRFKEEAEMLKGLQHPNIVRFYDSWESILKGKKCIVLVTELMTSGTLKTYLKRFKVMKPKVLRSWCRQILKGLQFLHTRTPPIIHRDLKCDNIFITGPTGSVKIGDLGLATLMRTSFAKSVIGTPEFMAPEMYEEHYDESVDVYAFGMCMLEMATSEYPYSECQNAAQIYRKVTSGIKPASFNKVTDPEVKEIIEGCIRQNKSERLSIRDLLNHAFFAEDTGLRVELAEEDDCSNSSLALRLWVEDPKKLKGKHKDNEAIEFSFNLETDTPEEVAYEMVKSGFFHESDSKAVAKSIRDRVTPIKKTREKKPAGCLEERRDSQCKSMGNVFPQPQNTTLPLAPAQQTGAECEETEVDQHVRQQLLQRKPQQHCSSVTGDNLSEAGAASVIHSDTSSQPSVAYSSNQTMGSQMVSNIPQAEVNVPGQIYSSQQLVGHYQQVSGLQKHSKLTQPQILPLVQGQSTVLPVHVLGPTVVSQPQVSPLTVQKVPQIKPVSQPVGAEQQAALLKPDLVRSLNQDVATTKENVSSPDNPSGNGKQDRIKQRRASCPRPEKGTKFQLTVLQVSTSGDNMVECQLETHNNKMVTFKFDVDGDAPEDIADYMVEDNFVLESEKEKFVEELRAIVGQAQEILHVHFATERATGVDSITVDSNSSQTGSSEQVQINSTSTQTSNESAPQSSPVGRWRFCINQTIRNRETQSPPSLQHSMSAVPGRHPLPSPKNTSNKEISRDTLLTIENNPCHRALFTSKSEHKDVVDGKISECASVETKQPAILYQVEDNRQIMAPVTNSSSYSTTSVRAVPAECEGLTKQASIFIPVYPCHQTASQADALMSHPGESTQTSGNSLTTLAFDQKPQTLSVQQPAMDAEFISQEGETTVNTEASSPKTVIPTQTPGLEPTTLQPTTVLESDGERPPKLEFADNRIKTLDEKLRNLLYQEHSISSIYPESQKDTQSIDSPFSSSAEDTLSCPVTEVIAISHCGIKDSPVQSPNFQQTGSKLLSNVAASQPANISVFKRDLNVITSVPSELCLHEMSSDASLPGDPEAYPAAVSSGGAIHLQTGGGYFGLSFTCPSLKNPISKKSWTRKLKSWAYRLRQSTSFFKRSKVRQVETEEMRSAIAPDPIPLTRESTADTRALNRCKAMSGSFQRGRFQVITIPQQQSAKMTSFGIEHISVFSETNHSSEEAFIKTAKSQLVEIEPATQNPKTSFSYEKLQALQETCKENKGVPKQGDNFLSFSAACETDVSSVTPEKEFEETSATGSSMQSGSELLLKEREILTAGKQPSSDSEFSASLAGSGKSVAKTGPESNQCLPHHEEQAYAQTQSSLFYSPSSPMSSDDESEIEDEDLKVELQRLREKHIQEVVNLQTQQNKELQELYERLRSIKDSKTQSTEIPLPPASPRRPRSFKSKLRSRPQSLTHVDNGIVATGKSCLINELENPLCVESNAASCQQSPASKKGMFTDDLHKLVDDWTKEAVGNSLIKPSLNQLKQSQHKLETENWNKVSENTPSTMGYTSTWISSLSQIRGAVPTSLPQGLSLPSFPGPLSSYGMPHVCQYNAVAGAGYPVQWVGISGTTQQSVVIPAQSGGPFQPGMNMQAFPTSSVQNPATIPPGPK
Sequence of Serine/threonine-protein kinase VRK2 (Homo sapiens) (Q86Y07 whole entry): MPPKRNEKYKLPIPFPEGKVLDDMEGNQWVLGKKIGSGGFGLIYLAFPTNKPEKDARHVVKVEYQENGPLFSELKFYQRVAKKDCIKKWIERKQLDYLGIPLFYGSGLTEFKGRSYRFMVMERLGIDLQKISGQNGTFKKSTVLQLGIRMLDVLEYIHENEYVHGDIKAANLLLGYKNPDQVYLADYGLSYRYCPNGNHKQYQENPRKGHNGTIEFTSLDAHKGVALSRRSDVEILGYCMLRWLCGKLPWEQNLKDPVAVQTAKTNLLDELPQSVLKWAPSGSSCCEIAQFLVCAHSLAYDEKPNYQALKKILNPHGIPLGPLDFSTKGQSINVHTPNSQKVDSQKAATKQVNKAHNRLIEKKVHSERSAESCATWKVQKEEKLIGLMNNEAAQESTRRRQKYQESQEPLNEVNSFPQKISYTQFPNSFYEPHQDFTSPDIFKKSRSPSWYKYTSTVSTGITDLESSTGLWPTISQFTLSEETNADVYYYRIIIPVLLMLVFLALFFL
Sequence of Death-associated protein kinase 3 (Homo sapiens) (O43293 whole entry, looked up): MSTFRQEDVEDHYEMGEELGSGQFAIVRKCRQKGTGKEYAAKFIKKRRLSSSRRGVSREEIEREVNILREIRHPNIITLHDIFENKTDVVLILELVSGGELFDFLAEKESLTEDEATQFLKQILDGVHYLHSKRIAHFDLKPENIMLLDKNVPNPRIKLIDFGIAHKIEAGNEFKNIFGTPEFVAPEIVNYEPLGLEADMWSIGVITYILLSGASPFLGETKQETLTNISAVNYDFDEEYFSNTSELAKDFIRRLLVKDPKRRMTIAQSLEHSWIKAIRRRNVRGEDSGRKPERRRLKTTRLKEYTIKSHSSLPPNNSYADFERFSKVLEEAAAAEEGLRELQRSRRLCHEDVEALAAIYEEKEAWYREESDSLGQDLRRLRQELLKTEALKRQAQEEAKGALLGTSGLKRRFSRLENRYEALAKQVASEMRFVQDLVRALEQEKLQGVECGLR
Sequence of RAF proto-oncogene serine/threonine-protein kinase (Homo sapiens) (P04049 whole entry): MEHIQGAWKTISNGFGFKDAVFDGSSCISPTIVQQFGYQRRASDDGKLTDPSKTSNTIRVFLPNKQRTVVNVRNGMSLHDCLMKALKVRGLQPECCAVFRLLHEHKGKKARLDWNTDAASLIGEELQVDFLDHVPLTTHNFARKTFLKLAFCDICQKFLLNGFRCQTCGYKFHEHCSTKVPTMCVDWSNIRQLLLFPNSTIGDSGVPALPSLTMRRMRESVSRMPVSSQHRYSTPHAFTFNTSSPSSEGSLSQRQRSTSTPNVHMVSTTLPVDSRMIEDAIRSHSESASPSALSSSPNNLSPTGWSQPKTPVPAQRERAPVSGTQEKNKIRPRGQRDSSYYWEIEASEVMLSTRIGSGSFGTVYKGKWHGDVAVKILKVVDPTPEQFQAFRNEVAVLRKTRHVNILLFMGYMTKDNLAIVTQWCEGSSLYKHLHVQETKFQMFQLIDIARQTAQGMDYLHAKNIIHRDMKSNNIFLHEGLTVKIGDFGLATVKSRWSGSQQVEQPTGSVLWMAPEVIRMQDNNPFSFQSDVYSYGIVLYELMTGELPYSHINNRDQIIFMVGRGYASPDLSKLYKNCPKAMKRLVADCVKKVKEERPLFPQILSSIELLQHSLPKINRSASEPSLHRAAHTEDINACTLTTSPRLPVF

Take `O=C1Nc2cc(Br)ccc2/C1=C1/Nc2ccccc2/C1=N\O`: the residual activity in assay [1] was -1%; in assay [2] it was 13%; in assay [3] it was 23%; in assay [4] it was 102%; in assay [5] it was 98%; in assay [6], 55%. Moreover, the residual activity was 16% in [7]; 94% (inactive) in [8]; 90% in assay [9]; 89% (inactive) in assay [10]; 91% in [11]; 93% (inactive) in assay [12]. Further, the residual activity in [13] stood at 93%; in assay [14], 1%; in [15] it was 4%; in [16], 97%; in assay [17], 38%; in assay [18], 18%. Besides, the residual activity in assay [19] stood at 77%; in assay [20], 68%.
With `COc1cccc(-c2cc(=O)c3ccccc3o2)c1N`, the residual activity was determined as 87% in assay [1]; 77% in assay [2]; 73% in assay [3]; 117% in [4]; 108% in assay [5]; 100% in assay [6]. The residual activity in assay [7] is 105%; in assay [8], 99% (inactive); in [9], 96%; in assay [10], 104% (inactive); in assay [11], 102%; in [12] it was 82% (inactive). The residual activity was 100% in assay [13]; 123% in assay [14]; 106% in [15]; 137% in [16]; 105% in assay [17]; 101% in assay [18]. Also, the residual activity in [19] was determined as 85%; in [20] it was 86%.
On to `COc1ccc(S(=O)(=O)N(CCO)c2ccccc2CN(C)C/C=C/c2ccc(Cl)cc2)cc1`, for which the residual activity in [1] is 61%; in assay [2] it was 94%; in assay [3], 67%; in assay [4], 113%; in assay [5] it was 94%; in assay [6] it was 93%. Also, the residual activity in assay [7] was 95%; in [8], 102% (inactive); in assay [9], 80%; in [10], 100% (inactive); in assay [11], 88%; in assay [12], 100% (inactive). Also, the residual activity in assay [13] was 88%; in [14], 119%; in assay [15], 79%; in assay [16] it was 105%; in assay [17] it was 96%; in assay [18], 96%. Besides, the residual activity was determined as 78% in assay [19] and 73% in [20].
Turning to `Nc1ccc2ncnc(NCCc3ccc(Oc4ccccc4)cc3)c2c1`, the residual activity stood at 58% in assay [1]; 80% in assay [2]; 61% in [3]; 121% in [4]; 108% in assay [5]; 103% in assay [6]. For the same molecule, the residual activity is 87% in assay [7]; 106% (inactive) in assay [8]; 95% in assay [9]; 110% (inactive) in [10]; 82% in assay [11]; 102% (inactive) in assay [12]. In addition, the residual activity came out at 87% in assay [13]; 63% in assay [14]; 33% in [15]; 109% in [16]; 111% in [17]; 111% in assay [18]. The figures for the residual activity in assay [19] and in assay [20] were 82% and 77%, respectively.
With `COc1ccc(OC)c2c(=S)c3ccccc3[nH]c12`, the residual activity amounted to 92% in [1]; 84% in assay [2]; 86% in assay [3]; 100% in assay [4]; 102% in assay [5]; 86% in [6]. Moreover, the residual activity in [7] is 101%; in [8], 91% (inactive); in assay [9], 86%; in [10], 86% (inactive); in assay [11], 87%; in assay [12], 89% (inactive). For the same molecule, the residual activity in assay [13] worked out at 89%; in assay [14], 100%; in assay [15], 100%; in [16], 90%; in assay [17] it was 93%; in [18], 90%. Moreover, the residual activity in [19] stood at 87%; in assay [20] it was 83%.
Consider `Oc1n[nH]c2nnc(-c3c(-c4ccccc4)nn4ccccc34)cc12`, for which the residual activity in assay [1] is 84%; in assay [2] it was 73%; in assay [3], 67%; in assay [4] it was 91%; in [5], 91%; in assay [6], 92%. The residual activity is 95% in assay [7]; 89% (inactive) in assay [8]; 82% in assay [9]; 93% (inactive) in assay [10]; 86% in [11]; 92% (inactive) in assay [12]. The residual activity in [13] turned out to be 83%; in [14], 104%; in [15] it was 91%; in assay [16] it was 105%; in assay [17], 66%; in assay [18] it was 48%. In addition, the residual activity in [19] came out at 73%; in assay [20], 77%.
